Measurements taken from PubChem BioAssay AID1304 (The Scripps Research Institute Molecular Screening Center, 2008).
Values joined by “and” are separate entries in the source; they are usually repeats but may differ in a detail not shown here. Identical values can stand only once. About 800 (0.36%) of roughly 220,000 compounds were called active. Only a selection was taken, and actives are over-represented in it overall. A number with no mark means an inactive call. Rule as the data show it: active = activation above about 33% (passing the limit was not always enough); inactive = the rest.

What follows are molecules tested against Neuropeptide Y receptor type 1 (Homo sapiens) (UniProt P25929) (assay: NPY-Y1 receptor potentiators or agonists, primary screen, cell-based (AID 1304;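 also: cells stimulated with NPY at EC10 then isoproterenol at EC100; 0% = low agonist plus stimulus and 100% = saturating agonist plus stimulus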)). Details: NPY-Y1 expressing cells, potentiator/agonist activation; at 3.6 µM; hits give high values.
Chain of Neuropeptide Y receptor type 1 (Homo sapiens) (P25929 whole entry, looked up): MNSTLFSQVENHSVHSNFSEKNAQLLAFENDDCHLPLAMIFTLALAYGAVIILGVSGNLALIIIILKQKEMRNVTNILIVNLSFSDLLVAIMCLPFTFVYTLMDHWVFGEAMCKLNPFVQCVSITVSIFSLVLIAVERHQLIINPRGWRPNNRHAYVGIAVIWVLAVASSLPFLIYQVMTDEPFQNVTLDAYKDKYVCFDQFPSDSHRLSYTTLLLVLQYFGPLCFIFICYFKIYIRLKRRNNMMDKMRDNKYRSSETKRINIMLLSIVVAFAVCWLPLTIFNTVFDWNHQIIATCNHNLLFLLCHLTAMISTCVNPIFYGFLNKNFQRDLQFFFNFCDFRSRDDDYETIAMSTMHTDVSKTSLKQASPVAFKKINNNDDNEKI

SMILES | activation
Cc1ccc(NC(=O)Nc2cccc(C(F)(F)F)c2)nc1 | 1.1%
Cc1cccc(C)c1Nc1c(-c2ccccc2O)nc2ncccn12 | 80.8% (active)
OC(COCC1COc2ccccc2O1)CN1CCN(c2ccc(F)cc2)CC1 (stereo unspecified) | 74.5% (active)
Cc1ccc(C)c(NC(=O)CSc2nc3c(oc4ccccc43)c(=O)n2-c2ccccc2)c1 | -11.9%
COc1ccc(/C=N/NC(=O)Nc2ccc3nsnc3c2)c(OC)c1 | 7.9%
O=C(Nc1ccc2c(c1)CCC2)c1cccc(S(=O)(=O)Nc2ccccc2Cl)c1 | 54.9% (active)
Cc1ccc(NC(=S)N2CCCC(c3ccccc3)=N2)cc1 | -12%
C/C(=N\NC(=O)c1ccc(CSc2nc(C)cc(C)n2)cc1)C1CCCCC1 | 1.93%
CC1=C/C(=N\S(=O)(=O)c2ccccc2)C(C(C)C)=CC1=O | 2.13%
CCOC(=O)/C(N=Nc1cc(C(=O)O)cc(C(=O)O)c1)=C(\O)CCl | -8%
CC(=O)Nc1ccc(OC(=O)COc2ccc(Br)cc2)cc1 | -18.4%
C=CCOc1ccc(/C=C2\SC(=S)N(CCC(=O)O)C2=O)cc1 | 6.81%
CCC(CC)C(=O)N1CCN(c2cccc(C)c2C)CC1 | -14.7%
Cc1nnc(SCC2=C(C(=O)O)N3C(=O)C(NC(=O)Cn4nc(C)c(Cl)c4C)C3SC2)s1 (stereo unspecified) | -9.62%
COc1ccc(C(=O)OCC(=O)NC(=O)CCSc2ccccc2)cc1 | -33.3%
O=C(Nc1cccc(S(=O)(=O)Nc2ccc(Cl)cc2)c1)c1ccc2c(c1)OCCO2 | 43.8% (active)
C#CCOCCOCCOCCNc1nc(N2CCN(C(=O)[C@H](Cc3ccc(O)cc3)n3cc(C(N)CC(C)C)nn3)CC2)nc(N2CCN(C(=O)[C@H](CCC(=O)O)n3cc(C(N)[C@H](C)CC)nn3)CC2)n1 (stereo partly specified) | -15%
COC(=O)c1cc(S(=O)(=O)N2CCC(C(N)=O)CC2)oc1C | -1.47%
CCOc1ccc(/C=N/OCC(=O)NCc2cccs2)cc1 | -0.95%
O=C(Nc1ccccc1)Nc1ccc(C(F)(F)F)cn1 | 5.1%
CC(=O)c1ccc(NC(=O)C2CC(=O)Nc3nc4ccccc4n32)cc1 (stereo unspecified) | 46.6% (active)
CC(C)(O)C#Cc1ccc(C(=O)N2CCC(C(N)=O)(N3CCCCC3)CC2)cc1 | 4.73%
O=C1c2cccc3cccc(c23)N1CN1CCN(c2ccccn2)CC1 | 11.2%
CSc1ccccc1C(=O)NCc1ccccc1 | 1.48%

SMILES | activation
NC(=O)C1(N2CCCCC2)CCN(C(=O)c2ccc(C#Cc3ccccc3)o2)CC1 | 62.8% (active)
Cc1coc2cc3oc(=O)c(CCC(=O)O)c(C)c3cc12 | -7.91%
COc1cccc2sc(N(CCCN(C)C)C(=O)C(c3ccccc3)c3ccccc3)nc12 | 103% (active)
CCOC(=O)C1CCN(C(=O)Nc2ccc(C)c(Cl)c2)CC1 | 2.62%
CCOc1ccc(C2NC(=S)NC3=C2CCc2ccccc23)cc1 (stereo unspecified) | 10.5%
COc1ccccc1OCCNC(=O)c1cc([N+](=O)[O-])cc([N+](=O)[O-])c1 | 1.67%
O=C(/C=C/c1ccc(OCc2c(F)cccc2Cl)cc1)N1CCOCC1 | -15.1%
O=C(Cc1cccc2ccccc12)NNC(=O)Nc1ccc(Cl)cc1 | 5.16%
CCCc1nc2oc3c(=O)[nH]cnc3c2c2c1COC(C)(C)C2 | 8.17%
Cc1nn2c(NCCN(C)C)c3c(nc2c1-c1ccccc1)CCC3 | 22.6%
CC(=O)Nc1ccc(NC(=O)C(C)n2c3ccccc3c3nc(=O)cc(C)n32)cc1 (stereo unspecified) | -7.92%
COc1cccc(CNC(=O)CCC2CCCN(Cc3ccc(OC(F)F)cc3)C2)c1 (stereo unspecified) | 4.57%
CC(=O)c1sc(NC(=O)c2ccc(C)cc2)nc1C | 5.15%
COc1ccc(CCn2ccc(O)c(Cc3ccc(Cl)cc3Cl)c2=O)cc1OC | -7.77%
COc1ccccc1NC(=O)/C=C/C(=O)O | -17.3%
O=C(COc1ccc([N+](=O)[O-])cc1)Nc1ccc(N2CCCC2)cc1 | -4.81%
C/C(Cc1ccccc1)=N\NC(=O)CNC(=O)c1ccccc1Cl | -3%
CC(=O)O[C@]1(C(C)=O)CC[C@H]2[C@@H]3C=C(C)C4=CC(=O)CC[C@]4(C)[C@H]3CC[C@@]21C | -14.5% and 5.59%
O=C(CN1C(=O)CC(c2ccccc2)S(=O)(=O)c2ccccc21)NC1CCCC1 (stereo unspecified) | -1.33%
O=C(NCc1ccccc1)C1=C[C@@H](c2ccc(C(F)(F)F)cc2)C[C@@H](OCc2ccc(CO)cc2)O1 | -2.07%
COC(=O)c1c(C(=O)OC)c2n(c1C)CCS2 | -0.93%
O=c1[nH]oc(O)c1-c1ncc(C(F)(F)F)cc1Cl | 7.56%
C=CCNC(=O)/C=C/c1ccc(C(C)C)cc1 | 9.4%
CC1CCN(C2=NC(=O)/C(=C/c3cn[nH]c3-c3ccccc3)S2)CC1 | 1.73%

SMILES | activation
O=C(O)/C=C/C(=O)Nc1ccc(F)cc1F | -9.35%
O=C(NC(=S)N1CCc2ccccc21)c1ccco1 | 5.18%
CSc1nc(-c2ccco2)nn1C(=O)c1ccccc1Cl | 56.1% (active)
COCCCNC(=S)N1CCCC(c2nc3cc(C)c(C)cc3[nH]2)C1 (stereo unspecified) | 8.07%
CC1=NNC(=O)C1CCC(=O)N/N=C\c1cccc(Cl)c1 (stereo unspecified) | 4.52%
CCN(CC)CCNC(=O)C1c2ccccc2C(=O)N(C)C1c1cn(C)c2ccccc12 (stereo unspecified) | 10.4%
CC(=O)NCC(O)c1ccc([N+](=O)[O-])cc1 (stereo unspecified) | -3.81%
CCOc1ccc2c(=O)c(-c3ccc4c(c3)OCCCO4)c(C)oc2c1 | 2.42%
CC(C)(C)CC(C)(C)NCC(O)COCCOc1ccc(Br)cc1 (stereo unspecified) | -16.3%
CCNS(=O)(=O)c1ccc(NC(=O)Nc2cccc(C(F)(F)F)c2)cc1 | 47.1% (active)
COC(=O)C1=C(C(=O)OC)C2(OC1c1ccc(Br)cc1)C(=O)c1ccccc1C2=O (stereo unspecified) | 2.63%
CCOC(=O)c1ccc(NC(=O)C2CC(=O)Nc3nc4ccccc4n32)cc1 (stereo unspecified) | 2.63%
O=C(CCCN1C(=O)c2ccccc2C1=O)Oc1ccc(Cl)cc1 | -9.31%
Cc1ccccc1Nc1c(-c2ccccc2)nc2ncccn12 | 46.3%
O=C(c1cccs1)N1CCN(C(=O)N2CCOCC2)CC1 | 112% (active)
COC(=O)c1sccc1NC(=S)Nc1ccc(C)cc1 | -0.64%
CCCCN1C(=S)NC[C@@H]1C(C)CC (stereo partly specified) | -11.4%
Cc1cc(C)nc(NC(=O)Nc2ccccc2C(F)(F)F)n1 | -11.5%
COC(=O)c1sc(-c2ccc(C(C)(C)C)cc2)cc1NC(=O)/C=C/C(=O)O | 51.4% (active)
CCOC(=O)CN(C(=O)COc1nc(-c2ccccc2)cc(C)c1C#N)c1ccc(F)cc1 | -29.2%
Cc1ccc(NC(=O)/C(=C/c2ccc([N+](=O)[O-])cc2)NC(=O)c2ccccc2)cc1 | 30.3%
CO/N=C/c1cn(-c2ccc(Cl)cc2)nn1 | -2.97%
COc1ccccc1C(c1nnnn1C(C)(C)C)N1CCN(Cc2ccccc2)CC1 (stereo unspecified) | -17.5%
Nc1nc(O)c(CC(=O)O)s1 | -3.67%

SMILES | activation
CCc1ccc2nc(Nc3ncc(C(C)=O)c(C)n3)nc(C)c2c1 | 9.28%
Cc1cccc(OCC(O)CN2CCN(CCN3C(=O)c4cccc5cccc(c45)C3=O)CC2)c1C (stereo unspecified) | 38.1% (active)
CCc1nnc(NC(=O)CCN(c2ccc(C)cc2)S(=O)(=O)c2ccccc2)s1 | 1.52%
CCN(CC)CC(=O)c1c[nH]c2ccc(OC)cc12 | -5.01%
CN(C)NC(=O)C(NC(=O)c1ccc(N)cc1)C12CC3CC(CC(C3)C1)C2 (stereo unspecified) | 5.39%
Oc1ccc(/C=N/Nc2ccc(C(F)(F)F)cn2)cc1O | 54.9% (active)
CCS(=O)(=O)N1CCN(C(=O)c2cccs2)CC1 | 3.05%
O=C(NCCCN1CCN(Cc2ccccc2)CC1)C1CCN(S(=O)(=O)N2CCCC2)CC1 | -28.8%
O=S(=O)(Nc1ccccn1)c1cccc(S(=O)(=O)c2ccc(Cl)cc2)c1 | -10.4%
Cc1cc(C)cc(OCC(=O)NCc2cc(C)nc3ccccc23)c1 | 0.39%
OCC1(CCc2ccccc2)CCN(Cc2ccc3nsnc3c2)CC1 | -0.79%
CCn1c2ccccc2c2cc(NC(=O)Nc3ccc([N+](=O)[O-])cc3C)ccc21 | 45.6% (active)
CCNS(=O)(=O)c1ccc(NC(=O)Nc2cccc(OC)c2)cc1 | 13.3%
OC(COCc1ccco1)CN1CCN(c2ccccc2)CC1 (stereo unspecified) | 9.46%
CC(NS(=O)(=O)c1ccccc1)c1n[nH]c(=S)n1-c1ccccc1 (stereo unspecified) | 30%
Cn1nc(C(F)(F)F)cc1C(=O)O | -6.07%
COc1cccc2cc(S(=O)(=O)c3ccc(C)cc3)/c(=N/NS(=O)(=O)c3ccc(C)cc3)oc12 | 2.71%
COc1cc(C(=O)Nc2cc(C(F)(F)F)ccc2N2CCOCC2)ccc1O | -20.3%
Cc1cc(C)c(NC(=O)c2oc3ccccc3c2COc2ccccc2)c(C)c1 | -49.2%
O=C(N/N=C/c1ccc([N+](=O)[O-])o1)c1cccc(S(=O)(=O)N2CCOCC2)c1 | -11.9%
CC1(C)CC(=O)C=C(N2CCOCC2)C1 | 11.6%
Cc1cccc(C)c1OCC(O)CN1CCCCC1 (stereo unspecified) | 1.8%
COC(=O)c1ccc(COC(=O)c2cnccn2)cc1 | -11.9%
Cc1ccc(-c2ccc(/C=C(\C#N)C(N)=S)o2)c([N+](=O)[O-])c1 | 8.63%
